# Molecular target: Hexose transporter 1 (Plasmodium falciparum) (UniProt O97467)
# Assay: ST_JUDE_LEISH: Cytotoxicity at 2uM final concentration against transgenic Leishmania Mexicana promastigotes LmPfHT that are glucose transport deficient and complemented with the Plasmodium falciparum hexose transporter. Activity is measured by DNA content using SYBR green in vitro
# Assay type: functional
row,Compound,inhibition [%]
1,CCc1cn2c3c(cc(C(=O)N[C@@H](Cc4ccccc4)[C@H](O)CNC4CCC4)cc13)N(C)S(=O)(=O)CC2,5.19
2,CCN(CC)CCCC(C)Nc1ccnc2ccc(OC)cc12 (stereo unspecified),8.91
3,CC[C@H](C)CNC(=O)c1ccnc(-c2ccc(CN3CCC(N4CCCC4)CC3)cc2)c1,0.38
4,Cc1cccc(C(O)CNc2ccnc(Nc3cccc(-c4csc(C)n4)c3)n2)c1 (stereo unspecified),4.04
5,Brc1cc(Br)c2c(c1)C(NCCCNC1CCNc3c(Br)cc(Br)cc31)CCN2 (stereo unspecified),0.89
6,CCOC(=O)Nc1cc(-c2csc(N=C(N)N)n2)cc([N+](=O)[O-])c1,0.58
7,CCC(C)Oc1ccc2nc(N)nc(N)c2c1Cl (stereo unspecified),55.9
8,Cc1ccc(C)c(S(=O)(=O)NCC2CCN(Cc3ccc(O)cc3)CC2)c1,7.78
9,COc1cccc2cc(C(=O)N[C@@H](CC(C)C)C(=O)N[C@H](C=NN3CCCC3=O)Cc3ccccc3)oc12,5.52
10,CC1CN(c2nc(NCCc3ccc(O)cc3)nc(NCc3ccccc3-c3ccc(C(F)(F)F)cc3)n2)CC(C)N1 (stereo unspecified),4.62
11,Cc1nc(-c2cccc(Nc3ccnc4cc(-c5nccs5)ccc34)c2)no1,2.43
12,O=C(CN1CCN(C(=O)c2ccco2)CC1)Nc1ccccc1Br,-1.64
13,O=C(Nc1ccon1)c1cc(-c2cccnc2)nc2ccc(Br)cc12,5.32
14,FC(F)(F)c1ccc2[nH]c(-c3ccc(-c4ccc(CN5CCN(c6ccncc6)CC5)cc4)s3)nc2c1,-1.36
15,Clc1cc(Cl)c2cc(CNCCCNc3ccc4ccccc4n3)[nH]c2c1,0.95
16,Cc1cc(O)c(CN2CCN(Cc3cccs3)CC2)cc1C(C)C,0.02

# Source: ChEMBL document CHEMBL3433997, “St. Jude Leishmania screening dataset” (2016)
